Assay results published in PubChem BioAssay (Tox21).
Results filed as inconclusive are left out. A call without a number means that no potency is given here. Calls of active or inactive are those of the source. Calls follow the shape of the dose curve; as a rule, active = well fitted inhibition curve with a large enough effect in the repeat runs; inconclusive = weak or mixed curves; inactive = flat fitted curve, though single readings scatter.

molecular target: Luciferin 4-monooxygenase (Photinus pyralis) (UniProt P08659); assay: qHTS assay to identify small molecule inhibitors of firefly luciferase (AID 1224835); also: nearly all actives have a fitted effect of over 25% in size; details: purified P. pyralis luciferase, luminescence inhibition; series mostly up to 115 µM
Method in brief: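 Inhibition of purified Photinus luciferase is measured by luminescence. Substrate levels (D-luciferin, ATP) sit at their KM values. Each compound is tested in a concentration series.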

Luciferin 4-monooxygenase (Photinus pyralis), sequence (P08659 whole entry, looked up): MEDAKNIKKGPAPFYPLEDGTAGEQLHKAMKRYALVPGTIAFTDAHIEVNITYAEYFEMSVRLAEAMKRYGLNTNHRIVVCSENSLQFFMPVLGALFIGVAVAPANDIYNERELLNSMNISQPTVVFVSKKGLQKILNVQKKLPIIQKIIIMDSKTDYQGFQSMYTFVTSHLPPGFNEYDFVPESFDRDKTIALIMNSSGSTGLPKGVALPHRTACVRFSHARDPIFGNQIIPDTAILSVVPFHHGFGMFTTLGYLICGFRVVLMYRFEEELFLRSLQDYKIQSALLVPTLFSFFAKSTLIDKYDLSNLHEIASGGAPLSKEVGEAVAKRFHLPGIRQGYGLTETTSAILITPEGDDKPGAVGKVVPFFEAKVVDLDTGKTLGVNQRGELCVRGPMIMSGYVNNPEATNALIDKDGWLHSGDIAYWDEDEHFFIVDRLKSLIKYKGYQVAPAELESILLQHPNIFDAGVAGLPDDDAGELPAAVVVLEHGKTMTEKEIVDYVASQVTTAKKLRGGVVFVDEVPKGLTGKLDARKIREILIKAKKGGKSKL

**Q.** Which Potency does the source give for `CN(CCOc1ccc(NS(C)(=O)=O)cc1)CCc1ccc(NS(C)(=O)=O)cc1` here?
**A.** Its Potency is “inactive”.

**Q.** How did the Potency turn out when `CCCCCCOC(=O)CC` was run?
**A.** Its Potency is “inactive”.

**Q.** Which Potency does the source give for `O=S(=O)(O)CCN1CCN(CCO)CC1` here?
**A.** The Potency was “inactive”.

**Q.** For `Cc1cc(C(C)(C)C)c(O)c(C)c1CC1=NCCN1`, which Potency is on record?
**A.** Its Potency is “inactive”.

**Q.** `CC(C)(C)c1n[nH]c(=S)n(N)c1=O` was tested. Which Potency did it give?
**A.** The Potency was “inactive”.

**Q.** Which Potency does the source give for `CCC(C)NC(N)=O` (centres undefined) here?
**A.** Its Potency is “inactive”.

**Q.** Which activity change, negative = inhibition does the source give for `Oc1cn2c(n1)Nc1ccc(Cl)c(Cl)c1C2` here?
**A.** The activity change, negative = inhibition was 0.455% [at 23.6 µM] (inactive).

**Q.** How did the activity change, negative = inhibition turn out when `Cc1nc2n(c(=O)c1CCN1CCC(c3noc4cc(F)ccc34)CC1)CCC[C@H]2O` was run?
**A.** Its activity change, negative = inhibition is 0.0649% [at 23.6 µM] (inactive).

**Q.** `NS(=O)(=O)c1ccc(NC(=O)CCC(=O)O)cc1` was tested. Which Potency did it give?
**A.** Its Potency is “inactive”.

**Q.** Which Potency does the source give for `C=C(C)C(=O)OCC(C)(C)COC(=O)C(=C)C` here?
**A.** Its Potency is “inactive”.

**Q.** With `CCCCCCCCSCC` as the compound, how does the Potency read?
**A.** The Potency was “inactive”.

**Q.** For `C=C(C)C1CCC(C)(O)CC1` (centres undefined), which Potency is on record?
**A.** Its Potency is “inactive”.

**Q.** With `On1nnc2ccccc21` as the compound, how does the Potency read?
**A.** Its Potency is “inactive”.

**Q.** Which Potency does the source give for `NC(CO)C(=O)NNCc1ccc(O)c(O)c1O` (centres undefined) here?
**A.** The Potency was “inactive”.

**Q.** How did the activity change, negative = inhibition turn out when `N[C@@H](COP(=O)(O)O)C(=O)O` was run?
**A.** The activity change, negative = inhibition was 0.319% [at 23.6 µM] (inactive).

**Q.** `O=C1CC(c2ccc(Cl)cc2)CC(=O)N1` was tested. Which Potency did it give?
**A.** Its Potency is “inactive”.

**Q.** Which Potency does the source give for `CCOc1cc(NC(C)=O)ccc1C(=O)OC` here?
**A.** Its Potency is “inactive”.

**Q.** How did the Potency turn out when `CC(C)N(c1ccccc1)C(C)C` was run?
**A.** Its Potency is “inactive”.

**Q.** For `CC(C)(C)c1nnc(NS(=O)(=O)c2ccc(N)cc2)s1`, which Potency is on record?
**A.** The Potency was “inactive”.

**Q.** For `C=CCCCCCCCCCCCC`, which Potency is on record?
**A.** The Potency was “inactive”.

**Q.** For `CCCN1C[C@H](CSC)C[C@@H]2c3cccc4[nH]cc(c34)C[C@H]21`, which Potency is on record?
**A.** The Potency was “inactive”.

**Q.** With `CC(C)NCC(O)COc1ccc(COCCOC(C)C)cc1` (centres undefined) as the compound, how does the Potency read?
**A.** Its Potency is “inactive”.

**Q.** `COCCOCCOCCOCCOCCO` was tested. Which Potency did it give?
**A.** The Potency was “inactive”.

**Q.** Which Potency does the source give for `N#Cc1ccc(C(=O)O)cc1` here?
**A.** Its Potency is “inactive”.

**Q.** `Cc1ccccc1C(=O)Nc1ccc(C(=O)N2CCCC(N(C)C)c3ccccc32)cc1` (centres undefined) was tested. Which Potency did it give?
**A.** Its Potency is “inactive”.

**Q.** Which Potency does the source give for `COCCOC(=O)C1=C(C)NC(C)=C(C(=O)OC(C)C)C1c1cccc([N+](=O)[O-])c1` (centres undefined) here?
**A.** Its Potency is “inactive”.

**Q.** Which activity change, negative = inhibition does the source give for `CN1CCN(CC(=O)N2c3ccccc3C(=O)Nc3cccnc32)CC1` here?
**A.** The activity change, negative = inhibition was 1.23% [at 10.5 µM] (inactive).

**Q.** How did the Potency turn out when `CCCCCCCCOS(=O)(=O)O` was run?
**A.** Its Potency is “inactive”.

**Q.** Which Potency does the source give for `CC(=O)NCc1c(I)c(NC(C)=O)c(I)c(C(=O)O)c1I` here?
**A.** Its Potency is “inactive”.

**Q.** Which Potency does the source give for `COc1cc(C(=S)N2CCOCC2)cc(OC)c1OC` here?
**A.** Its Potency is “inactive”.

**Q.** For `COc1ccc(C2CNC(=O)C2)cc1OC1CCCC1` (centres undefined), which Potency is on record?
**A.** Its Potency is “inactive”.

**Q.** `CC(C)(C)NC(N)=O` was tested. Which Potency did it give?
**A.** Its Potency is “inactive”.

**Q.** With `Cc1ccc(C=O)cc1C` as the compound, how does the Potency read?
**A.** The Potency was “inactive”.

**Q.** How did the Potency turn out when `CN1C(C)(C)CCCC1(C)C` was run?
**A.** The Potency was “inactive”.
